From PubChem BioAssay (NCATS) come the findings set out here.

SMILES strings stand for the structures. Values joined by “and” are separate entries in the source; they are usually repeats but may differ in a detail not shown here. Equal entries are not always repeated. Unmarked numbers belong to inactive results. Active and inactive are the calls of the source. Calls follow the shape of the dose curve; as a rule, active = well fitted activation curve with a large enough effect; inconclusive = small, poorly fitted or top-dose-only effect; inactive = flat fitted curve, though single readings scatter.
Potency is read from the fitted curve at half-maximal effect.

In this test the target is Peroxisome proliferator-activated receptor alpha (Homo sapiens) (UniProt Q07869). The experiment in a line: qHTS assay for small molecule agonists of the peroxisome proliferator-activated receptor alpha (PPARalpha) signaling pathway (AID 651778). As to max response: % of control where 0% means no effect. The settings on record: PathHunter PPARalpha complementation, chemiluminescence, 6 h; max response: hits give high values. The text has this: National Center for Advancing Translational Sciences [NCATS]
Chain of Peroxisome proliferator-activated receptor alpha (Homo sapiens) (Q07869 whole entry, looked up): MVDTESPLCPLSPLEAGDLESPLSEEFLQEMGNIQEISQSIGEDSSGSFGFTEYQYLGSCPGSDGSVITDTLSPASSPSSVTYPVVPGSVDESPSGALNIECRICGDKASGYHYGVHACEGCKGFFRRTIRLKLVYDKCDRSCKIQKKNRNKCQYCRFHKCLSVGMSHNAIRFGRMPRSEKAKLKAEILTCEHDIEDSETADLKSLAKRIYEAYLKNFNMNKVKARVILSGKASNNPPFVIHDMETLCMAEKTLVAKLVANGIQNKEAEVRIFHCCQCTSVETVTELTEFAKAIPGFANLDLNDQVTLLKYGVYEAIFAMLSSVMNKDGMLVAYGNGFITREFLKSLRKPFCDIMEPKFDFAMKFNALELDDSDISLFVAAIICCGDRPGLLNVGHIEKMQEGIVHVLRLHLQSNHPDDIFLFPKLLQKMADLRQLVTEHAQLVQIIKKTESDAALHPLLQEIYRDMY
NIH Chemical Genomics Center [NCGC]
U.S. Environmental Protection Agency [EPA]
National Institutes of Environmental Health Sciences [NIEHS]
National Toxicology Program [NTP]
The Peroxisome proliferator-activated receptors (PPARs) are lipid-activated transcription factors of the nuclear receptor superfamily with three distinct subtypes (alpha, garmma and beta/delta). All these subtypes heterodimerize with retinoid X receptor and have different physiological functions. PPARalpha is highly expressed in tissues with high rates of mitochondrial fatty acid oxidation, such as liver, heart, muscle, kidney and cells of the arterial wall. PPARalpha is a major regulator of lipid metabolism and energy homeostasis.
A cell based assay was used to identify activators of PPARalpha. The assay detects binding of a ligand to PPARalpha leading to its activation, translocation and complementation thus forming a functional enzyme capable of hydrolyzing the substrate molecule and generating chemiluminescent signal.
2,000 cells in 6 uL/well were dispensed into white wall/solid bottom 1536-well plates using a Multidrop Combi (Thermo Scientific) dispenser. After incubation 37 C and 5% CO2 overnight, 23 nL compound or DMSO only were transferred by a pin tool. The plates were incubated for 6 hr at 37 C and 5% CO2. 3 ul PathHunter detection reagent (Discoverx) was then added to each well and following 60 min incubation at room temperature, chemiluminescence was quantified on a ViewLux CCD-based plate reader.
(In qHTS, concentration-response curves come from the screen itself.)
Consider `CCO`, for which the max response was -0.991%.
Consider `C/C=C\c1ccc(OC)cc1`, for which the max response is -5.71%.
Consider `CCCCCCCCO`, for which the max response is 2.47% and -5.18% and -0.424%.
For `Cc1ccccc1C`, the max response is 1.03% and -0.383%.
On the same count and under the same terms, the result for `O=C1c2ccccc2C(=O)C1c1ccc2ccccc2n1` reads 1.24% and 1.1%.
Take `O=C1CCc2ccccc2O1`: the max response is 0.979%.
For the compound `C=CCc1ccc(OC)c(OC)c1`, the max response was 8.14% and -0.977%.
With `C[Si](C)(C)O[Si](C)(C)O[Si](C)(C)C`, the max response was 0.325%.
For the compound `CCCCCCCCCCCCCC(=O)O`, the Potency is 22.4 µM (active).
With `Cc1c(N=C=O)cccc1N=C=O`, the max response was -4.58% and -0.661%.
For `CC12CCC(CC1=O)C2(C)C` (stereo not given), the max response was -4.19% and 0.373%.
For `O=S(=O)(O)c1ccccc1`, the max response was -0.704%.
With `CCCCCCCCOC(=O)c1cc(O)c(O)c(O)c1`, the max response was -2.68%.
As for `COC(=O)c1ccc(C=O)cc1`, the max response was -7.41% and -4.28%.
Take `c1ccc2scnc2c1`: the max response is -3.74%.
On to `C=CC(=O)OCCOCCOCCOCCOC(=O)C=C`, for which the max response is -0.0133% and -3.95%.
Regarding `O=C(O)c1ccc(O)cc1O`, the max response is -2.85% and -4.3%.
Take `c1ccc2c(c1)c1cccc3ccc4cccc2c4c31`: the max response is -2.3% and -3.04%.
As for `CN(C)C=O`, the max response was 18% and -2.47% and -1.42%.
Still for that read-out and setting: the result for `O=C(O)c1ccccc1` reads -2.27%.
For the compound `OCCNCCO`, the max response was 0.687% and 0.279%.
As for `ClCCCl`, the max response was 1.65% and -1.11%.
Turning to `CC(=O)OC/C=C(\C)CCC=C(C)C`, the max response was -5.73% and -0.163%.
With `NC1=NC(S)C2N=CN=C2N1` (stereo not given), the max response is -3.14%.
`CN(C)CCCCCCN(C)C`: the max response was -5.54%.
On the same count and under the same terms, the result for `S=C1NC=NC2N=CNC12` (stereo not given) reads -7.07%; that for `O=C(O)CC(C(=O)O)C(CC(=O)O)C(=O)O` (stereo not given), -1.2% and -0.001%; that for `Cc1ccc([N+](=O)[O-])c(C)c1`, -4.28% and -0.811%.
In the case of `O[C@@H]([C@H](O)[C@@H](O)CBr)[C@@H](O)CBr`, the max response was -0.722%.
For `Cc1ccc(N)c([N+](=O)[O-])c1`, the max response is -6.83% and -1.01%.
Regarding `CC1=C2[C@H](/C=C(\C)C(=O)O)CC[C@@H](C)[C@H]2CC1`, the max response was 14.9%.
Take `C[C@H](CCC(=O)O)[C@H]1CC[C@H]2[C@@H]3CC[C@@H]4C[C@H](O)CC[C@]4(C)[C@H]3CC[C@]12C`: the max response is 2.21% and -0.262%.
On to `CCCCOCCO`, for which the max response is -6.41% and -1.42% and -1.76%.
For `c1ccc2c(c1)[nH]c1ccccc12`, the max response is 5.12% and 0.259%.
In the case of `CCCN(CCC)C(=O)SCC`, the max response was -2.51% and -1.87%.
On the same count and under the same terms, the result for `CCCCC(CC)CN` (stereo not given) reads -4.52% and -4.66%; that for `O=NO`, 0.744% and -3.6%.
As for `c1ccccc1`, the max response was -1.87% [middle of 4 runs].
With `O=C(O[C@@H]1Cc2c(O)cc(O)cc2O[C@@H]1c1cc(O)c(O)c(O)c1)c1cc(O)c(O)c(O)c1`, the max response was -1.73%.
Turning to `COc1ccc2nc(N)sc2c1`, the max response is -0.146% and -0.816%.
